# Assay results published in PubChem BioAssay (Tox21).
# Records with an inconclusive call do not appear. Activity calls are given as the source filed them. Unless noted, calls come from the whole dose curve.
# Assay: qHTS assay to identify small molecule agonists of the NFkB signaling pathway - cell viability counter screen (AID 1159515); note: nearly all actives have a fitted effect of over 55% in size
# Conditions: NFkB-bla ME-180 viability, CellTiter-Glo luminescence, 5 h; series mostly up to 61 µM; activity, negative = cytotoxic: at the top concentration
# Procedure, shortened: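 NFkB-bla ME-180 cells, 2,000/well, plated overnight at 37 C; compound added for 5 hr at 37 C. Viability read in the same wells as the bla reporter, by CellTiter-Glo luminescence after 30 min at room temperature.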
# % is set by controls: 0 for no effect and ±100 for the full control effect.
row,Structure (SMILES),"activity, negative = cytotoxic"
1,COC(=O)[C@@H]1CC2=CC(=O)CC[C@]2(C)[C@@]23O[C@@H]2C[C@@]2(C)[C@@H](CC[C@@]24CCC(=O)O4)[C@H]13,7.1% (inactive)
2,CC1CC(O)CC(C)(C)C1 (stereo unspecified),0.367% (inactive)
3,CCOC(=O)/C=C/C(=O)O,-2.82% (inactive)
4,CO/N=C1\CN(c2nc3c(cc2F)c(=O)c(C(=O)O)cn3C2CC2)CC1CN (stereo unspecified),1.81% (inactive)
5,C=CC(=O)NCOCC(C)C,-2.13% (inactive)
6,O=C(O)c1c(O)c(-c2ccccc2)nc2ccccc12,4.41% (inactive)
7,CC(CCO)CCc1ccccc1 (stereo unspecified),-1.33% (inactive)
8,COc1ccc(CCC(=O)c2c(O)cc(O[C@@H]3O[C@H](CO)[C@@H](O)[C@H](O)[C@H]3O[C@@H]3O[C@@H](C)[C@H](O)[C@@H](O)[C@H]3O)cc2O)cc1O,11% (inactive)
9,COc1ccc(C(=O)c2cccc(O)c2)c(OC)c1,7.71% (inactive)
10,N#C/C(=C1/SC[C@@H](c2ccc(Cl)cc2Cl)S1)n1ccnc1,-11.7% (inactive)
11,Cc1cc(O)c2c(O)c3c(O)cccc3cc2c1,3.85% (inactive)
12,CCC(C)(C)C1CCC(O)CC1 (stereo unspecified),5.71% (inactive)
13,Cc1ccccc1N1C(=O)c2cc(S(N)(=O)=O)c(Cl)cc2NC1C (stereo unspecified),3.49% (inactive)
14,C/C=C(\C)C(=O)OCCC(C)CCC=C(C)C (stereo unspecified),-0.244% (inactive)
15,O=C(O)c1cccc(O)c1,8.01% [at 78.8 µM] (inactive)
16,COc1cc2c(N3CCN(C(=O)Nc4ccc(OC(C)C)cc4)CC3)ncnc2cc1OCCCN1CCCCC1,-16% (inactive)
17,CCOC(=O)c1ccccc1C,-0.518% (inactive)
18,CCCCCC=CCC=CCCCCCCCC(=O)OCC,-7.05% (inactive)
19,C[N+](C)(C)CCOC(N)=O,5.1% (inactive)
20,CCCCC(=O)O[C@]1(C(=O)CO)CC[C@H]2[C@@H]3CCC4=CC(=O)CC[C@]4(C)[C@H]3[C@@H](O)C[C@@]21C,-8.43% (inactive)
21,C=CCNc1nc(NCC=C)nc(N2CCN(C(c3ccc(F)cc3)c3ccc(F)cc3)CC2)n1,-1.81% (inactive)

# Assay: qHTS assay to identify small molecule agonists of the endoplasmic reticulum stress response signaling pathway (AID 1159516; active = well fitted activation curve with a large enough effect in the signal ratio in the repeat runs, not every such curve was filed as active; the % refers to the signal ratio)
# Conditions: ESRE-bla HeLa, ER stress beta-lactamase reporter, 5 h; series mostly up to 61 µM; activation: at the top concentration
# Procedure, shortened: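 CellSensor ESRE-bla HeLa cells, 1,500 per well, plated overnight, then exposed to compounds for 5 hr at 37 C. Beta-lactamase reporter read with LiveBLAzer B/G FRET substrate after 2 hr at room temperature, 405 nm excitation, 460 and 530 nm emission.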
row,Structure (SMILES),activation
1,C1COCO1,3.51% (inactive)
2,O=S1OCCO1,-0.363% [at 78.8 µM] (inactive)
3,CNCCCC1c2ccccc2C=Cc2ccccc21,-0.584% (inactive)
4,NC(=O)Cn1c(=O)cc(CCN2CCN(c3nccc4sccc34)CC2)c2ccc(F)cc21,0.878% (inactive)
5,O=C(N/N=C/c1ccc([N+](=O)[O-])o1)c1ccc(O)cc1,1.72% (inactive)
6,CC(=O)Nc1ccccc1C,-2.82% [at 78.8 µM] (inactive)
7,O=C(CCCN1CCC(O)(c2ccc(Br)cc2)CC1)c1ccc(F)cc1,-0.0488% (inactive)
8,CCOC(=N)CC(=O)OCC,-1.82% (inactive)
9,Cc1cc(C(=C2C=CC(=Nc3ccc(S(=O)(=O)O)cc3S(=O)(=O)O)C=C2)c2ccc(Nc3ccc(S(=O)(=O)O)cc3)cc2)ccc1N,0.221% (inactive)
10,CCCCC(CC)C(=O)OCCOCCOCCOCCOC(=O)C(CC)CCCC (stereo unspecified),0.111% (inactive)
11,CN1CCN(CCCN2c3ccccc3Sc3ccc(S(=O)(=O)N(C)C)cc32)CC1,-0.438% (inactive)
12,CCCCN(CCCC)CCCOC(=O)c1ccc(N)cc1,-2.61% (inactive)
13,O=C(CCCCCCCCC#CI)Oc1ccccc1,0.491% (inactive)
14,CSc1ccc(Oc2ccc(S(N)(=O)=O)cc2CN(C)C)cc1C,2.35% (inactive)
15,CN(C(=O)C(Cl)Cl)c1ccc(OC(=O)c2ccco2)cc1,0.845% (inactive)
16,CC1CN(c2cc3c(cc2F)c(=O)c(C(=O)O)cn3-c2ccc(F)cc2F)CCN1 (stereo unspecified),-0.328% [at 6.95 µM] (inactive)
17,CCC(C(=O)OCCOCCN(CC)CC)c1ccccc1 (stereo unspecified),-0.929% (inactive)
18,C[C@@H]1C[C@H]2[C@@H]3CCC4=CC(=O)C=C[C@]4(C)[C@@]3(F)[C@@H](O)C[C@]2(C)[C@@]1(O)C(=O)CO,-0.447% [at 78.8 µM] (inactive)
19,CCCCCCCCCCCC(=O)[O][Sn]([CH2]CCC)([CH2]CCC)[O]C(=O)CCCCCCCCCCC,-9.92% (inactive)
20,COC(=O)[C@@H]1CC2=CC(=O)CC[C@]2(C)[C@@]23O[C@@H]2C[C@@]2(C)[C@@H](CC[C@@]24CCC(=O)O4)[C@H]13,3.89% (inactive)

row,Structure (SMILES),activation
1,CC1CC(O)CC(C)(C)C1 (stereo unspecified),4.83% (inactive)
2,CCOC(=O)/C=C/C(=O)O,0.193% (inactive)
3,CO/N=C1\CN(c2nc3c(cc2F)c(=O)c(C(=O)O)cn3C2CC2)CC1CN (stereo unspecified),9.3% (inactive)
4,C=CC(=O)NCOCC(C)C,-2.5% (inactive)
5,O=C(O)c1c(O)c(-c2ccccc2)nc2ccccc12,0.345% (inactive)
6,CC(CCO)CCc1ccccc1 (stereo unspecified),-0.289% (inactive)
7,COc1ccc(CCC(=O)c2c(O)cc(O[C@@H]3O[C@H](CO)[C@@H](O)[C@H](O)[C@H]3O[C@@H]3O[C@@H](C)[C@H](O)[C@@H](O)[C@H]3O)cc2O)cc1O,0.301% (inactive)
8,COc1ccc(C(=O)c2cccc(O)c2)c(OC)c1,-4.08% (inactive)
9,N#C/C(=C1/SC[C@@H](c2ccc(Cl)cc2Cl)S1)n1ccnc1,-7.95% (inactive)
10,Cc1cc(O)c2c(O)c3c(O)cccc3cc2c1,1.04% (inactive)
11,CCC(C)(C)C1CCC(O)CC1 (stereo unspecified),2.35% (inactive)
12,Cc1ccccc1N1C(=O)c2cc(S(N)(=O)=O)c(Cl)cc2NC1C (stereo unspecified),-2.22% (inactive)
13,C/C=C(\C)C(=O)OCCC(C)CCC=C(C)C (stereo unspecified),-0.853% (inactive)
14,O=C(O)c1cccc(O)c1,-0.0414% [at 78.8 µM] (inactive)
15,COc1cc2c(N3CCN(C(=O)Nc4ccc(OC(C)C)cc4)CC3)ncnc2cc1OCCCN1CCCCC1,2.56% (inactive)
16,CCOC(=O)c1ccccc1C,-0.339% (inactive)
17,CCCCCC=CCC=CCCCCCCCC(=O)OCC,-5.74% (inactive)
18,C[N+](C)(C)CCOC(N)=O,-1.45% (inactive)
19,CCCCC(=O)O[C@]1(C(=O)CO)CC[C@H]2[C@@H]3CCC4=CC(=O)CC[C@]4(C)[C@H]3[C@@H](O)C[C@@]21C,-7.64% (inactive)
20,C=CCNc1nc(NCC=C)nc(N2CCN(C(c3ccc(F)cc3)c3ccc(F)cc3)CC2)n1,13.1% (inactive)
